The text below walks through data of PubChem BioAssay (NCI).

Values joined by “and” are separate entries in the source; they are usually repeats but may differ in a detail not shown here. Equal values may be shown once. Compounds without any hit were thinned out: in the full panel of roughly 83,000, 20% have a hit.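 How to read the values: 0–100, growth inhibition (40 = 60% inhibited); 0, no net growth; -100 to 0, cell death (-40 = 40% of starting cells died; -100 = all dead).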 Values without a mark were called inactive. Active and inactive are the calls of the source. How the source made its calls: active means growth percent below 10; inactive means the rest.

The subject of this assay is MDA-MB-468 breast. The assay is described as follows: NCI-60 one-dose screen, 48 h (100 = growth as untreated, 0 = no growth, -100 = all killed). The following applies: 10 µM unless noted.
For the molecule `Cc1ccc(/C=C2\CN(C(=O)CCN3CCC(=NO)CC3)C/C(=C\c3ccc(C)cc3)C2=O)cc1`, the growth is -54.2% (active).

For the molecule `CC1=NN(c2cccc(S(N)(=O)=O)c2)C(=O)C1`, the growth is 95.6%.

For the molecule `CCCCSc1ccc2nc(-c3ccc(OCCCN=C(N)N)cc3)cn2c1`, the growth was 35.6%.

As to `CCCn1cnc2c(c1=N)C(c1ccc(OC)cc1)c1sc3c(CC)cccc3c1O2` (stereo not given), the growth is 39.4%.

For `Cc1ccc(-c2nnc(SCc3ccc(O)c4ncccc34)o2)cc1`, the growth is 14.4%.

As to `Cc1c(C(=O)Nc2nc(-c3ccccc3)cs2)nnn1-c1cccc2ccccc12`, the growth was 12.3% [50 µM].

Turning to `CCCC1=NNC(=O)C1`, the growth was 115%.

`COc1cc(/C=N\NC(=O)CN2CCN(c3cc4c(cc3F)c(=O)c(C(=O)N/N=C/c3cc(OC)c(OC)c(OC)c3)cn4C3CC3)CC2)cc(OC)c1OC`: the growth was -31.1% (active).

As to `NNC(=O)CSc1nc2scc(-c3ccccc3)c2c(=O)n1-c1ccccc1`, the growth is 102%.

As for `OCC1OC(n2cnc3c(Cl)ncnc32)CC1O` (stereo not given), the growth is 91.9%.

In the case of `O=C(CCN1CCCC1)Nc1ccc2c(NCc3ccc(F)cc3)c3ccccc3nc2c1`, the growth was -46.1% (active).

For the molecule `COc1cc2cc(COc3nccc(-c4ccc(Cl)cc4)n3)c(=O)[nH]c2cc1OC`, the growth was 80.1%.

As to `COc1cnc2c(c1)C(=O)c1c-2n(CCCNC2=NCCS2)c(=O)c2cc(Cl)ccc12`, the growth is -4.65% (active).

On to `O=[N+]([O-])c1cccc(C(F)(F)F)c1`, for which the growth is 101%.

As for `CCOC(=O)C(C(=O)OCC)C(c1ccccc1)N1CCN(c2ccccc2)CC1` (stereo not given), the growth was 108% and 103%.

`Cc1cccc(NC(=O)CSc2nc3ccc([N+](=O)[O-])cc3[nH]2)c1`: the growth was 48.6%.

Consider `CCOC(=O)c1sc(-c2ccc(OS(=O)(=O)c3ccc(Br)s3)c(C=O)c2)nc1C`, for which the growth was 18.1%.

For the molecule `COc1ccc(Cn2cc(C(=O)N=Nc3c(O)[nH]c4c(C)cccc34)nn2)cc1`, the growth is 89.2%.

Consider `Cc1cccc(C)c1NC(=O)Nc1ccccc1`, for which the growth was 77.6%.

For the molecule `C#C[C@@]1(O)[C@@H](CO)O[C@@H](n2cc(I)c3c(N)ncnc32)[C@@H]1O`, the growth is -37.7% (active).

Consider `Cc1ccc(C[P+](c2ccccc2)(c2ccccc2)c2ccccc2)cc1`, for which the growth is -12.9% (active).

For `CC1CCN(CCCCCOc2ccc3oc4ccccc4c(=O)c3c2)CC1`, the growth is 41.6%.

For `CC(C)N=C1CCCC1C(=S)SSC(=S)C1CCCC1=NC(C)C` (stereo not given), the growth was 63.6%.

Take `CC(c1cc(Cl)ccc1O)c1cc(Cl)ccc1O`: the growth was 6.87% (active).

Consider `O=C(Nc1ccc(Cl)cc1)c1cc(NCc2cc(O)ccc2O)ccc1O`, for which the growth is 81.2%.

For the molecule `CC(=O)NCCCS(=O)(=O)O`, the growth is 113%.

As to `CCN(CC)c1ccc(NC2=C(Cl)C(=O)c3nc(C)ccc3C2=O)cc1`, the growth is -45% (active).

For `Cc1cc(C(=O)Nc2cc(Nc3ncccc3-c3ncnc4nc[nH]c34)ccc2F)cc(C(F)(F)F)c1`, the growth was 93.6%.

Consider `COC1=C(C)C(=O)c2c(c(CCCl)c3n2CCC3OC(C)=O)C1=O` (stereo not given), for which the growth was 85.5%.

As to `CCOC(=O)c1cnc2ccccc2c1Cl`, the growth was 97.4%.

Consider `COc1cc2c(c(OC)c1OC)-c1ccc(SC)c(=O)cc1[C@@H](NC1OC(CO)C(O)C(O)C1O)CC2` (stereo not given in full), for which the growth is 23.6%.

As for `COc1ccc(-c2cn[nH]c2-c2cc(OC)c3c(c2)OCCO3)cc1`, the growth is 5.64% (active).

Consider `S=c1nc(CS)[nH]c2ccccc12`, for which the growth was 103%.

Turning to `O=CN1N=C(c2cccc(Nc3ccnc4cc(Cl)ccc34)c2)CC1c1ccc(Cl)cc1` (stereo not given), the growth is -4.05% (active).

Regarding `Fc1ccc([C@@H]2CCNC[C@H]2COc2ccc3c(c2)OCO3)cc1`, the growth is 36.1%.

With `CC(C)CCC[C@@H](C)[C@H]1CC[C@H]2[C@@H]3CC[C@H]4C/C(=N/O)CC[C@]4(C)[C@H]3CC[C@]12C`, the growth is 99%.

Consider `Clc1ccc2c(c1)C(c1c[nH]c3ccccc13)(c1c[nH]c3ccccc13)CCO2`, for which the growth was 86.5%.

Turning to `COc1cccc(-c2nn(C(C)(C)C)cc2-c2ccnc(NCCCNS(=O)(=O)c3ccc(C)cc3)c2)c1`, the growth was 104%.

`FC(F)(F)c1ccccc1-c1cn2c(ccc3ccccc32)n1`: the growth is 105%.

As for `COc1cc2nc(Cc3ccc(C)cc3)[nH]c(=O)c2cc1OC`, the growth was 98.8%.
